Data published in PubChem BioAssay (EPA / NIEHS).
Values joined by “and” are separate entries in the source; they are usually repeats but may differ in a detail not shown here. Identical values can stand only once. Active and inactive are the calls of the source. The calls were made as follows: active = hit-call score of the fitted dose curve at least 0.9, where 1 is the maximum; inactive = score below 0.9.

Test: CCTE_Shafer_MEA_dev_burst_duration_mean: CCTE's Neural Network Formation Assay for Mean Burst Duration, Shafer Lab (AID 2284045);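 as to AC50: curve fitted for loss meaning shorter burst duration than DMSO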
Experimental: CCTE_Shafer_MEA_dev assay is conducted using Axion Biosystems 48 well microelectrode array (MEA) plates and Maestro recording system. Each well of the MEA plate contains a grid of 16 microelectrodes embedded in the culture surface. Electrically active cells, such as neurons, can be cultured over the electrodes, and electrical activity in these cells can be recorded extracellularly. The spontaneous firing of neurons is captured from each electrode on a microsecond timescale providing both temporally and spatially precise data. […] The CCTE_Shafer_MEA_dev assay uses primary cultures of rat cortical neurons. Recordings are made on days post-plating 5, 7, 9 and 12. As these cultures mature over time, neural networks develop functional activity and form cohesive networks in which electrical activity can be highly coordinated. CCTE_Shafer_MEA_dev_burst_duration_mean is 1 of 19 assay components of the CCTE_Shafer_MEA_dev assay. It measures the average time interval from the first spike (action potential firing) to the last spike in a singe-electrode burst (temporally-clustered group of spikes) during a recording in a microelectrode array (MEA) using Axion Biosystems Maestro 768 channel amplifier with the AxIS adaptive spike detector. The mean burst duration is averaged across the actively bursting electrodes to report a well-mean value. To collapse across multiple recordings made on days post-plating 5, 7, 9 and 12, the trapezoidal area-under-the-curve of the component is calculated.Data from the assay component CCTE_Shafer_MEA_dev_burst_duration_mean was analyzed into 1 assay endpoint. This assay endpoint, CCTE_Shafer_MEA_dev_burst_duration_mean, was analyzed in the negative analysis fitting direction relative to DMSO as the negative control and baseline of activity. Using a type of functional reporter, gain or loss-of-signal activity can be used to understand electrical activity.
On the day prior to culture, each well was coated thoroughly with 150 uL of 0.05% polyethyleneimine (PEI, Sigma Cat P3143) in 50 mM HEPES (Sigma Cat H7523) at a pH of 8. The plate was incubated at 37C for one hour. PEI was rinsed out with 500 uL of sterile water three times. Plates were stored at 4C until the day of culture. This culture was plated at a seeding density of 1.5 x 10^5 cells/well on a 48-well MEA plate, prepared as described above. Cells were administered via a 25 uL media/laminin ([…]; Sigma Cat L2020-1MG) drop directly onto the microelectrode array, as adding the cells with the laminin results in better attachment than pre-coating with laminin. After 2 hours, an additional 475 uL of cortical media was added and the cells returned to the incubator. Exposure starts at day 0 of plating and is continued over twelve days of network development until the experiment is terminated. Cells are fed with fresh medium on DIV 5 and 9, following the recordings on those days. The entire volume of media in the well is exchanged and any vehicle or compound treatment is renewed. Complete details are found in OP-NHEERL/ISTD/SBB/TJS/2015-03-r0 (available on request, email shafer.tim@epa.gov). Measurement of the electrical activity is non-invasive, and recordings can be made from the same plate over multiple different days of the culture. In cortical neurons, this allows for the measurement of extracellular action potentials over the period during which networks form in the MEA plate.
For `O=C(O)COc1ccc(Cl)cc1Cl`, the outcome was “inactive”. In the case of `COP(=S)(OC)Oc1ccc([N+](=O)[O-])cc1`, the outcome is reported as “inactive”. For `CC1(c2ccc(Oc3ccccc3)cc2)OC(=O)N(Nc2ccccc2)C1=O` (stereo not given), the outcome was “inactive”. For `Oc1cc(Cl)ccc1Oc1ccc(Cl)cc1Cl`, the outcome was “inactive”. With `O=[N+]([O-])/N=C1\NCCN1Cc1ccc(Cl)nc1` the outcome was “inactive”. For `O=C(O)C(F)(F)C(F)(F)C(F)(F)C(F)(F)C(F)(F)C(F)(F)C(F)(F)F`, the outcome was “inactive”. With `CC(C)N(C(=O)COc1nnc(C(F)(F)F)s1)c1ccc(F)cc1` the outcome was “inactive”. For `CC[C@H](C)[C@H]1O[C@]2(C=C[C@@H]1C)C[C@@H]1C[C@@H](C/C=C(\C)[C@@H](O[C@H]3C[C@H](OC)[C@@H](O[C@H]4C[C@H](OC)[C@@H](O)[C@H](C)O4)[C@H](C)O3)[C@@H](C)/C=C/C=C3\CO[C@@H]4[C@H](O)C(C)=C[C@@H](C(=O)O1)[C@]34O)O2` (tested in a mixture with another compound), the AC50 was 1.34 nM (active) and 0.41 nM (active). In the case of `CC1(C)C(C=C(Cl)Cl)C1C(=O)OC(C#N)c1ccc(F)c(Oc2ccccc2)c1` (stereo not given), the AC50 is reported as 2.04 µM (active) and 8.68 µM (active) and 7.93 µM (active). In the case of `O=S(=O)(O)C(F)(F)C(F)(F)C(F)(F)C(F)(F)C(F)(F)C(F)(F)C(F)(F)C(F)(F)F`, the outcome is reported as “inactive”. With `COP(=O)(OC)OC=C(Cl)Cl` the outcome was “inactive”. With `CCC(C)(C)C(=O)OC1=C(c2ccc(Cl)cc2Cl)C(=O)OC12CCCCC2` the outcome was “inactive”. For `CNC(=O)CSP(=S)(OC)OC`, the outcome was “inactive”. For `O=S1OCC2C(CO1)C1(Cl)C(Cl)=C(Cl)C2(Cl)C1(Cl)Cl` (stereo not given), the outcome was “inactive”. In the case of `ClC1C(Cl)C(Cl)C(Cl)C(Cl)C1Cl` (stereo not given), the outcome is reported as “inactive”.
